Laboratory results from PubChem BioAssay (NCI).
Compounds without any hit were thinned out: in the full panel of roughly 83,000, 20% have a hit.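 Values shown are percent growth following 48 h exposure of cells in 96-well plates to a single concentration of compound; below 10 was considered active.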 Unmarked numbers belong to inactive results. Active and inactive are the calls of the source.

Columns and labels:
Assay in all cases: NCI-60 one-dose screen, 48 h (100 = growth as untreated, 0 = no growth, -100 = all killed)
SK-MEL-2 melanoma = conditions: 10 µM unless noted
SN12C renal = conditions: 10 µM unless noted
UO-31 renal = conditions: 10 µM unless noted
TK-10 renal = conditions: 10 µM unless noted
ACHN renal = conditions: 10 µM unless noted
CAKI-1 renal = conditions: 10 µM
A498 renal = conditions: 10 µM unless noted
CCRF-CEM leukemia = conditions: 10 µM unless noted
MOLT-4 leukemia = conditions: 10 µM unless noted
SR leukemia = conditions: 10 µM unless noted
RPMI-8226 leukemia = conditions: 10 µM unless noted
OVCAR-8 ovarian = conditions: 10 µM unless noted
OVCAR-5 ovarian = conditions: 10 µM unless noted
OVCAR-4 ovarian = conditions: 10 µM unless noted
SK-OV-3 ovarian = conditions: 10 µM unless noted
IGROV1 ovarian = conditions: 10 µM unless noted
HS 578T breast = conditions: 10 µM unless noted
NCI/ADR-RES ovarian = conditions: 10 µM unless noted
EKVX NSCLC = conditions: 10 µM unless noted
OVCAR-3 ovarian = conditions: 10 µM unless noted

Row | SMILES | growth (SK-MEL-2 melanoma) | growth (SN12C renal) | growth (UO-31 renal) | growth (TK-10 renal) | growth (ACHN renal) | growth (CAKI-1 renal) | growth (A498 renal) | growth (CCRF-CEM leukemia) | growth (MOLT-4 leukemia) | growth (SR leukemia) | growth (RPMI-8226 leukemia) | growth (OVCAR-8 ovarian) | growth (OVCAR-5 ovarian) | growth (OVCAR-4 ovarian) | growth (SK-OV-3 ovarian) | growth (IGROV1 ovarian) | growth (HS 578T breast) | growth (NCI/ADR-RES ovarian) | growth (EKVX NSCLC) | growth (OVCAR-3 ovarian)
1 | Cn1nc(Nc2ccccc2)c(C(=O)NN)c1N | 103% | 97.3% | 81.5% | 118% | 97.4% | 94.1% | 97.2% | 91.1% | 104% | 107% | 106% | 97.5% | 102% | 99.9% | 103% | 95.4% | 99.7% | 93.9% | – | –
2 | O=S(=O)(NC1CC2CCC1C2)c1ccc2c(c1)C(=NO)c1cc(S(=O)(=O)NC3CC4CCC3C4)ccc1-2 (stereo unspecified) | 98.1% | 34.6% | -93% (active) | 95.6% | -95.4% (active) | -97.5% (active) | 89.4% | -18.8% (active) | 47.1% | -7.47% (active) | -24.6% (active) | 67% | 42.5% | -52.4% (active) | 86.4% | -73.7% (active) | 86% | 63.7% | – | –
3 | O=C(/C=C/Nc1ccc(S(=O)(=O)O)cc1)c1ccc(F)cc1 | – | 105% | 91.8% | 97.2% | 101% | 90.4% | 93% | 98.5% | 102% | 90.8% | 95.9% | 99.5% | 103% | 105% | 117% | 109% | 97.3% | 97.3% | 107% | –
4 | C=C(C)C(=O)O[C@H]1C[C@@]2(C)OC(=CC2=O)/C(CO)=C\[C@H]2OC(=O)C(=C)[C@H]12 | -23.7% (active) | – | -90.1% (active) | -88.1% (active) | -42.1% (active) | -75.1% (active) | – | -44% (active) | -28% (active) | -38.5% (active) | -25.6% (active) | 8.5% (active) | -56.5% (active) | 17.4% | 81.6% | -36% (active) | 17.2% | 11.6% | -5.67% (active) | -93.6% (active)
5 | O=c1[nH]c2cc(Cl)ccc2n1C1CCN(c2ccc3nnc(Cl)n3n2)CC1 | 93.1% | 95.3% | -30.9% (active) | 92.9% | 88.2% | 78.6% | – | 89% | 101% | 81.8% | 90.9% | 93.4% | 95.5% | 88.7% | 77.5% | 96.6% | 87.7% | 99.9% | – | –
6 | CN1CCN(c2ccc(C(=O)/C=C/c3ccc(Cl)c(C(F)(F)F)c3)cc2)CC1 | – | 49.1% | 50.5% | 102% | 65.7% | 64.1% | 81.6% | 11% | 41.6% | 2.99% (active) | 3.06% (active) | 55% | 79.7% | 66% | 105% | 78.1% | 87.3% | 64.4% | 70.2% | –
7 | CCN1C(=O)N(CC)C2SC(N/N=C/c3cccs3)=NC21 (stereo unspecified) | 13.5% | 29.9% | 53.4% | 84.5% | 32.9% | 27.1% | -23% (active) | 17.8% | 13.3% | 15.1% | 23.3% | -4.75% (active) | 43.6% | 62.5% | 31.9% | 23.7% | 15.4% | -0.335% (active) | – | –
8 | O=c1cc(-c2ccccc2)nc2sc(-c3c[nH]c4ccc(F)cc34)nn12 | – | 56.6% | 20.3% | 50.9% | 30% | 60.5% | 88.8% | 88.4% | – | – | 71.9% | 62% | 77.2% | -14.1% (active) | 56.6% | 85.4% | -4.32% (active) | 60.6% | 52% | –
9 | C=CCn1c(SCC(=O)Nc2cccc(C(=O)/C=C/c3cccc([N+](=O)[O-])c3)c2)nc2ccccc2c1=O | – | 98.3% | 79% | 98.4% | 96.5% | 81.2% | 81.1% | 94.5% | – | – | 17% | 94.2% | 92.5% | 92% | 116% | 96.8% | 91.9% | 95.7% | 96% | –
10 | COc1cc2c3c(n(CCCNC4CCC4)c(=O)c2cc1OC)-c1cc2c(cc1C3=O)OCO2 | – | -48.9% (active) | -70.9% (active) | 98.8% | -89.7% (active) | -82.2% (active) | 74.4% | -6.07% (active) | – | – | -39.1% (active) | -49.8% (active) | -72.4% (active) | -57.9% (active) | 23.4% | -53.3% (active) | 84.1% | -32.4% (active) | -38.4% (active) | –
11 | COc1cc2c3c(n(CCCN4CCC[C@H]4C(N)=O)c(=O)c2cc1OC)-c1cc2c(cc1C3=O)OCO2 | – | 17% | 17.5% | 59% | 0.589% (active) | 14.6% | -31% (active) | -4.01% (active) | – | – | -26.3% (active) | -44.9% (active) | 26.6% | 21.7% | -22.7% (active) | 33.7% | 70.9% | 9.81% (active) | 36.2% | –
12 | CS(=O)(=O)c1nccc(-c2c(-c3ccc(F)c(OCc4ccc(F)cc4)c3)nc3sccn23)n1 | – | 86.2% | 80.1% | 105% | 91.3% | 81.5% | 76.6% | 79.4% | – | – | 38.8% | 92.1% | 97% | 99.1% | 110% | 82.1% | 85.4% | 98% | 28.4% | –
13 | COc1cc2c3c(n(CCCNCC4CC4)c(=O)c2cc1OC)-c1cc2c(cc1C3=O)OCO2 | – | 44.6% | 49.8% | 72.5% | -73.1% (active) | -72.5% (active) | 68.6% | -9.44% (active) | – | – | -42.8% (active) | -60.5% (active) | -66.8% (active) | 1.27% (active) | 8.75% (active) | 56% | 95.3% | -13.6% (active) | 66% | –
14 | COc1cnc2c(c1)C(=O)c1c-2n(CCCNCC2CC2)c(=O)c2cc(F)ccc12 | – | 0.563% (active) | -81.7% (active) | -32.9% (active) | -62% (active) | -27.2% (active) | -31% (active) | -2.04% (active) | – | – | -38.5% (active) | -61.6% (active) | -6.47% (active) | -4.75% (active) | -38% (active) | 10.3% | 26.1% | 5.01% (active) | 13.3% | –
15 | COc1ccc(/C(C)=C(\c2ccc(Cl)cc2)c2ccc(OCCN)cc2)cc1 | – | 78.3% | 60.8% | 119% | 84.9% | 67.3% | 90.1% | 66.1% | – | – | 67.1% | 88.7% | 83.8% | 90.3% | 131% | 77.8% | 89% | 89.1% | 87.2% | –
16 | COCCOc1ccc(-c2csc(NC(C)=O)n2)cc1NS(=O)(=O)c1cccc2c(N(C)C)cccc12 | – | 79.8% | 64.2% | -21.2% (active) | 72% | 71.3% | 74.8% | 105% | – | – | 69.6% | 97.6% | 105% | 86.8% | 119% | 77.1% | 88% | 84.4% | 85.2% | –
17 | C=CCn1c(SCC(=O)Nc2cccc(C(=O)/C=C/c3cc(OC)c(OC)c(OC)c3)c2)nc2ccccc2c1=O | – | 41% | 49% | 112% | 45.7% | 44.2% | 75.6% | 9.12% (active) | – | – | -9.52% (active) | -14.7% (active) | 17.4% | 66.5% | 132% | 49.3% | 82% | 27.1% | 78.2% | –
18 | CCOC(=O)CC(=O)CSC1=NC2C(NN1)N(C)C(=O)N2C (stereo unspecified) | – | 91.6% | 57.2% | 104% | 82.6% | 88.5% | 118% | 38.8% | – | – | 56% | 66.8% | 88.6% | 88.9% | 114% | 91.2% | 94.4% | 80.1% | 56.2% | –
